Test results as given in PubChem BioAssay AID894 (National Center for Advancing Translational Sciences (NCATS), 2007).
The campaign covered roughly 150,000 compounds. About 6,500 (4.3%) were called active. Not shown: some 12% with an inconclusive outcome. Calls come from the whole dose curve; as a rule, active = well fitted inhibition curve with a large enough effect (not every such curve was filed as active); inconclusive = small, poorly fitted or top-dose-only effect, or another doubt; inactive = no such curve, though single readings can be large or run the other way. Shown is part of a subset that was picked to be rich in actives.

biological target: 15-hydroxyprostaglandin dehydrogenase [NAD(+)] (Homo sapiens) (UniProt P15428); test: qHTS Assay for Inhibitors of HPGD (15-Hydroxyprostaglandin Dehydrogenase); conditions: purified HPGD, NADH fluorescence kinetic, PGE2 substrate; activity change, negative = inhibition: hits give low values
Procedure, shortened: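 20 nM HPGD preincubated 15 min at room temperature with compound in 50 mM Tris-HCl pH 8, 0.01% Tween 20. Started with 1 mM NAD+ and 30 uM prostaglandin E2; NADH fluorescence (360/450 nm) read 5 times over 30-s intervals, last minus first.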
% is set by controls: 0 for no effect and ±100 for the full control effect; potency is the fitted concentration of half-maximal effect.

Chain of 15-hydroxyprostaglandin dehydrogenase [NAD(+)] (Homo sapiens) (P15428 whole entry, looked up): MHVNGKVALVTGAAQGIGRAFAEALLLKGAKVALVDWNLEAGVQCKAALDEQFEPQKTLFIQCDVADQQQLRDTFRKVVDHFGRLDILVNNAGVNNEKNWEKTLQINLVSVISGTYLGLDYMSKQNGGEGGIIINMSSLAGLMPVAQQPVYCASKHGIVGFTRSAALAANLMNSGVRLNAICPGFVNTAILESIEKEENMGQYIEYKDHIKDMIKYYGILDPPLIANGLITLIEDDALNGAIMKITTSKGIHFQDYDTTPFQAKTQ

Activity change, negative = inhibition, inactive:
CCCCNC(=O)C(=O)c1ccccc1NC(C)=O -11.5%
C[C@H]1Cc2c(-c3ccccc3)nc3c(c2CO1)CN(S(=O)(=O)c1ccc(Cl)c2nonc12)CC3 -7.2%
O=C(CSc1nc(-c2ccccc2)cs1)Nc1cccc([N+](=O)[O-])c1 -24.6%
O=C(NC(CC(=O)N1CCN(c2ccccc2)CC1)c1ccccc1)c1ccccc1Cl (centres undefined) -5.04%
Cc1c(Cl)c([N+](=O)[O-])nn1CCCC(=O)NC(C)c1ccccc1 (centres undefined) -2.71%
CC(=O)Nc1ccc(S(=O)(=O)NC(C)C(=O)OCC(=O)NC2CCCC2)cc1 (centres undefined) -4.32%
COc1ccc(S(=O)(=O)Nc2ccc3oc(C)c(C(C)=O)c3c2)cc1 -11.3%
CC(=O)c1cc(-c2ccccc2)n(CCC(=O)NC2CCCCCC2)c1C -4.2%
Cc1nnc(SCC(=O)NCc2cccs2)[nH]c1=O -0.933%
O=C(Nc1nc(-c2ccc(-c3ccccc3)cc2)cs1)c1cnccn1 -5.23%
O=C(NCc1ccco1)c1ccc(Cn2c(=O)c3sccc3n(Cc3ccc(F)cc3)c2=O)cc1 -17.7%
O=C(N/N=C/c1coc2ccccc2c1=O)c1cc2ccccc2o1 -20%
O=c1c2ccccc2c(-c2ccccc2)nn1Cc1ccccc1 -16.5%
N#C/C(=C(\O)CCl)c1nnc2n1CCCCC2 1.76%
Cc1ccc(-c2cc(=O)c3ccc(Cl)cc3[nH]2)cc1 -2.76%
COc1ccc(C(=O)Nc2c(Cl)cc(Cl)cc2C(=O)N2CCC(C)CC2)cc1 -13.4%
CCN(C(=O)CSc1ncn[nH]1)c1cccc2ccccc12 -11.5%
CCCSc1nc2c(c(=O)[nH]c(=O)n2C)n1CCc1ccccc1 -20.7%
Nc1nnc(SCC(=O)OCc2ccc(Cl)c(Cl)c2)s1 -17.6%

Potency, active:
Cc1ccccc1-n1nc(C)c2cc(C(=O)NC3CC3)sc21 22.4 µM
CCc1nnc(NS(=O)(=O)c2ccc(N=Cc3c(C)[nH]n(-c4ccc(C)cc4)c3=O)cc2)s1 25.1 µM
O=C(Nc1ccon1)c1sc2ccccc2c1Cl 15.8 µM
O=C(Cc1ccc(-c2ccccc2)cc1)NC(c1ccccc1)c1ccccc1 12.6 µM
CCOc1ccc(/C=N/OCC(=O)NCc2cccs2)cc1 15.8 µM
